Test results published in PubChem BioAssay (Tox21).
“And” between values parts separate entries of the source, which are not always exact repeats. Identical values can stand only once. The source made the active and inactive calls. Unless noted, calls follow the shape of the dose curve; as a rule, active = well fitted curve in the direction sought with a large enough effect in the repeat runs; inconclusive = weak or mixed curves; inactive = no such curve, though single readings can be large; an effect the other way counts as inactive or inconclusive.

Assays:
[1] = qHTS assay for small molecule disruptors of the mitochondrial membrane potential (AID 720635); also: potency is read from the fitted curve at half-maximal effect
How it was run: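 HepG2 cells exposed to compound 1 hr at 37C, then Mito-MPS dye 30 min. Ratio read of aggregate (540/590 nm) versus monomer (490/535 nm) fluorescence.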

[2] = qHTS assay to test for compound auto fluorescence at 535 nm (green) in HepG2 cells (AID 720675)
[3] = qHTS assay to test for compound auto fluorescence at 590 nm (red) in HEK293 cells (AID 720679)
How it was run: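 Each well held 2,000 HEK293 cells in medium containing 10% dialyzed FBS. Following 4-5 hr attachment at 37C, 23 nL test compound or DMSO was added; plates sat overnight, and red fluorescence (540/590nm) was recorded.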

[4] = qHTS assay to test for compound auto fluorescence at 460 nm (blue) in HEK293 cell free culture (AID 720681); also: potency is read from the fitted curve at half-maximal effect
How it was run: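 Compounds were added to cell-free DMEM with 10% FBS and fluorescence read directly. The blue channel used 405 nm excitation and 460 nm emission, with triamterene as the reference fluorophore.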

[5] = qHTS assay to test for compound auto fluorescence at 535 nm (green) in HepG2 cell free culture (AID 720686)
[6] = molecular target: Glucocorticoid receptor (Homo sapiens) (UniProt P04150); experiment: qHTS assay to identify small molecule agonists of the glucocorticoid receptor (GR) signaling pathway (AID 720691; active = well fitted activation curve with a large enough effect in the signal ratio in the repeat runs, not every such curve was filed as active; inconclusive = weak or mixed curves, or effect the other way; inactive = no such curve, though single readings can be large or run the other way; the % refers to the signal ratio; also: potency is read from the fitted curve at half-maximal effect)
Sequence of Glucocorticoid receptor (Homo sapiens) (P04150 whole entry, looked up): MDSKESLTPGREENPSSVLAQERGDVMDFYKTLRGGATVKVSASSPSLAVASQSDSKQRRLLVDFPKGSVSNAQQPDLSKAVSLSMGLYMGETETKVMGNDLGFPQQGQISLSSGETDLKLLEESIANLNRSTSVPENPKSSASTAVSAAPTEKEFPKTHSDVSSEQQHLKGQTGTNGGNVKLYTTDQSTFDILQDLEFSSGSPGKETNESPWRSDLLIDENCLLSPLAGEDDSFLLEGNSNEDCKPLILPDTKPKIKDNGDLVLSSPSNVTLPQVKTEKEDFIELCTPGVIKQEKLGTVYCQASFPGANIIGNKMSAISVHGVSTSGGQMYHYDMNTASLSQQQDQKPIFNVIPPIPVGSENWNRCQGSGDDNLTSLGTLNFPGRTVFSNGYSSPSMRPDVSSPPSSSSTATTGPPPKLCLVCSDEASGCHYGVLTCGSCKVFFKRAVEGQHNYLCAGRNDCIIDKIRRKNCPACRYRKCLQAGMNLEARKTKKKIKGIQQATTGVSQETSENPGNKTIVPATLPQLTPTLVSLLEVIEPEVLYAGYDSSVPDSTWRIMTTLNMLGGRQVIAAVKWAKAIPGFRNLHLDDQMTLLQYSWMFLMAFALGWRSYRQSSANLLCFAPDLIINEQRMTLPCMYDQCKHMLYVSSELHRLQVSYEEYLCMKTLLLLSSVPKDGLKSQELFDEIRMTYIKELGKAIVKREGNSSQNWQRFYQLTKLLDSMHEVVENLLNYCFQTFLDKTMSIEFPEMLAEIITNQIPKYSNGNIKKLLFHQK
How it was run: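 HeLa GR-bla reporter line; cells pre-incubated 4 h, compound in DMSO 18 h at 37 C; LiveBLAzer B/G FRET substrate 2 h RT; fluorescence intensity read-out.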

[7] = qHTS assay to identify small molecule antagonists of the glucocorticoid receptor (GR) signaling pathway - cell viability counter screen (AID 720693); also: nearly all actives have a fitted effect of over 55% in size; also: potency is read from the fitted curve at half-maximal effect
[8] = qHTS assay for identifying genotoxic compounds that show differential cytotoxicity against isogenic chicken DT40 cell lines with known DNA damage response pathways - Rev3 mutant cell line (AID 743014); also: nearly all actives have a fitted effect of over 55% in size; also: potency is read from the fitted curve at half-maximal effect
[9] = qHTS assay to identify small molecule antagonists of the androgen receptor (AR) signaling pathway using the MDA cell line - cell viability counter screen (AID 743041; also: nearly all actives have a fitted effect of over 45% in size; also: potency is read from the fitted curve at half-maximal effect)
How it was run: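 Cytotoxicity counter screen: MDA-kb2 AR-luc cells, compound + R1881, 16 h, 37C, 0% CO2; CellTiter-Fluor added at 15.5 h, fluorescence read after 30 min.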

[10] = qHTS assay to identify small molecule antagonists of the thyroid receptor (TR) signaling pathway - cell viability counter screen (AID 743064); also: nearly all actives have a fitted effect of over 50% in size; also: potency is read from the fitted curve at half-maximal effect
How it was run: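 Counter screen for cytotoxicity: compound plus T3 (1 nM final) on GH3.TRE-Luc cells, 23.5 h at 37 °C, then fluorescence viability readout with CellTiter-Fluor.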

[11] = qHTS assay to identify small molecule antagonists of the thyroid receptor (TR) signaling pathway (AID 743065); also: nearly all actives have a fitted effect of over 55% in size; also: potency is read from the fitted curve at half-maximal effect
How it was run: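 GH3.TRE-Luc rat pituitary cells (two TREs driving luciferase) were dosed with compound, then stimulated with 1 nM T3 (final) for 23.5 h at 37 C. ONE-Glo luminescence was the read-out, with CellTiter-Fluor fluorescence as the cytotoxicity counter-screen.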

[12] = molecular target: Aryl hydrocarbon receptor (Homo sapiens) (UniProt P35869); experiment: qHTS assay to identify small molecule that activate the aryl hydrocarbon receptor (AhR) signaling pathway (AID 743085);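 also: HG2L7.5c1 human HepG2 liver cells with stably integrated DRE-driven firefly reporter; series mostly up to about 70 µM; nearly all actives have a fitted effect of over 15% in size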
Sequence of Aryl hydrocarbon receptor (Homo sapiens) (P35869 whole entry, looked up): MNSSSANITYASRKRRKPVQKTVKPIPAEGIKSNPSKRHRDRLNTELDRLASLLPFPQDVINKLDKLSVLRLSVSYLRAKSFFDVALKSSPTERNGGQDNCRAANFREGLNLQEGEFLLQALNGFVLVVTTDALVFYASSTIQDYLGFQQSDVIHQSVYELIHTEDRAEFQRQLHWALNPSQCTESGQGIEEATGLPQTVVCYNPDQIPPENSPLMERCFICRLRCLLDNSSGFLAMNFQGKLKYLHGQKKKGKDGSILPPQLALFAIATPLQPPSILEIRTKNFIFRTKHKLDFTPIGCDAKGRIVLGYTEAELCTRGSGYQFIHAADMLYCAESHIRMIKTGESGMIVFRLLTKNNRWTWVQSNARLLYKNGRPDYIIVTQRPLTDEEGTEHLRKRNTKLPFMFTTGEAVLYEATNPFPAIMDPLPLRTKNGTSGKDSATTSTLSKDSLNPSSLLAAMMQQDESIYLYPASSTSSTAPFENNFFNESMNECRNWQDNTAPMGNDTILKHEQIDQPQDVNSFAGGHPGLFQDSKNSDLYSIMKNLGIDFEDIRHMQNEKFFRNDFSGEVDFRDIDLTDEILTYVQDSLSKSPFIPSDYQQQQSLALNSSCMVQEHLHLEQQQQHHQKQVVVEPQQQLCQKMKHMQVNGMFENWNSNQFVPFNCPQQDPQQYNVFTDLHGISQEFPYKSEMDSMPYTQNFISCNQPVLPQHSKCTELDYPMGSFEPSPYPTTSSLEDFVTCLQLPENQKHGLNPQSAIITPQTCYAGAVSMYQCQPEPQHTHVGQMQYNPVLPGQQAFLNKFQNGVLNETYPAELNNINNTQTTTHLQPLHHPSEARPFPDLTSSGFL
How it was run: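 Measured in HG2L7.5c1 cells: CellTiter-Fluor signal (30 min incubation, 37C) for viability, then luciferase luminescence (30 min, room temperature). Compound contact time was 24 h at 37C, following a 5 h pre-incubation.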

[13] = qHTS assay to test for compound auto fluorescence at 590 nm (red) in HepG2 cell free culture (AID 720684)
How it was run: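 Rose Bengal sodium served as the reference for red signal. Test compounds were dispensed into serum-containing MEM (10% FBS) without cells, and plates were read at 540/590 nm.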

[14] = qHTS assay for identifying genotoxic compounds that show differential cytotoxicity against isogenic chicken DT40 cell lines with known DNA damage response pathways - Rad54/Ku70 mutant cell line (AID 743015); also: nearly all actives have a fitted effect of over 60% in size; also: potency is read from the fitted curve at half-maximal effect
[15] = molecular target: Estrogen receptor (Homo sapiens) (UniProt P03372); experiment: qHTS assay to identify small molecule agonists of the estrogen receptor alpha (ER-alpha) signaling pathway (AID 743075; calls by dose curve;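 also: HEK293 GripTite cells with ER-alpha and UAS-driven beta-lactamase reporter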; also: potency is read from the fitted curve at half-maximal effect)
Sequence of Estrogen receptor (Homo sapiens) (P03372 whole entry, looked up): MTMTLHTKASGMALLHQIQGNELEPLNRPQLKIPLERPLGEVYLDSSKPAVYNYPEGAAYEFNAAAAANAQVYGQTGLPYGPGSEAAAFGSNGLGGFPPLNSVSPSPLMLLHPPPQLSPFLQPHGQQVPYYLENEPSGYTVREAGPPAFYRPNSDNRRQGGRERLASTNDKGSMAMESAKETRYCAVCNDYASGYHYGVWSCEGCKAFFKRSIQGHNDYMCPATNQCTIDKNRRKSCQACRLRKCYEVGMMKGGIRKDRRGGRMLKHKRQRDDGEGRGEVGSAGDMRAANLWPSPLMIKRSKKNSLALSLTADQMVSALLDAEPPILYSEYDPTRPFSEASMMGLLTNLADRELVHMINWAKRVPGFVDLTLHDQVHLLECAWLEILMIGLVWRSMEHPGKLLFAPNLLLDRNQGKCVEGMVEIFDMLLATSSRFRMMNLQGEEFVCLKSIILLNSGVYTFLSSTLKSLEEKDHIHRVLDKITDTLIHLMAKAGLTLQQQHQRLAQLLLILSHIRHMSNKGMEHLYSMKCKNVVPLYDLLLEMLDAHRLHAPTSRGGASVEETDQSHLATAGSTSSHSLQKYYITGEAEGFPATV

[16] = molecular target: Estrogen receptor (Homo sapiens) (UniProt P03372); experiment: qHTS assay to identify small molecule agonists of the estrogen receptor alpha (ER-alpha) signaling pathway using the BG1 cell line (AID 743079); also: nearly all actives have a fitted effect of over 20% in size; also: potency is read from the fitted curve at half-maximal effect
[17] = qHTS assay to identify small molecule antagonists of the estrogen receptor alpha (ER-alpha) signaling pathway using the BG1 cell line (AID 743080; calls by dose curve; also: series mostly up to about 70 µM; nearly all actives have a fitted effect of over 25% in size)
How it was run: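 Antagonist mode: compounds in DMSO were pinned onto BG1-Luc-4E2 cells alongside 17beta-estradiol agonist, incubated 21.5 h, and ERE-driven luciferase measured with ONE-Glo. Cytotoxicity was multiplexed using CellTiter-Fluor fluorescence.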

[18] = molecular target: Peroxisome proliferator-activated receptor gamma (Homo sapiens) (UniProt P37231); experiment: qHTS assay to identify small molecule agonists of the peroxisome proliferator-activated receptor gamma (PPARg) signaling pathway (AID 743094; active = well fitted activation curve with a large enough effect in the signal ratio in the repeat runs, not every such curve was filed as active; inconclusive = weak or mixed curves, or effect the other way; inactive = no such curve, though single readings can be large or run the other way; the % refers to the signal ratio)
Sequence of Peroxisome proliferator-activated receptor gamma (Homo sapiens) (P37231 whole entry, looked up): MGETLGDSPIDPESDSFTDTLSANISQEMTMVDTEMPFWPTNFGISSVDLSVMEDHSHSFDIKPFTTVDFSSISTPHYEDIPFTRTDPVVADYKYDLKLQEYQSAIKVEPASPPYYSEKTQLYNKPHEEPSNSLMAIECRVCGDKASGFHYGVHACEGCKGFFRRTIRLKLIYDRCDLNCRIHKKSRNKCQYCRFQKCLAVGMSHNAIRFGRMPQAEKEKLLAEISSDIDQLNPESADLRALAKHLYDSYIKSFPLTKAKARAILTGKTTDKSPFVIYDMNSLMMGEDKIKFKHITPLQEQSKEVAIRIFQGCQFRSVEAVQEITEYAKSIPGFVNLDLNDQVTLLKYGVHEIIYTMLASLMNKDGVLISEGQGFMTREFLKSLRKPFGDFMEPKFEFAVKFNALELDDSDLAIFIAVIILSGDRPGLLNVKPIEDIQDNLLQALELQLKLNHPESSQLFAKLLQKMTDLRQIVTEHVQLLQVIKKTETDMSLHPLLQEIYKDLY
How it was run: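 HEK293H PPARg-bla cells, 5 h settle at 37C/5% CO2; compound (DMSO) 17 h, 37C; B/G FRET substrate 1 h RT; fluorescence intensity read-out. qHTS format.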

[19] = molecular target: Nuclear receptor subfamily 1 group I member 2 (Homo sapiens) (UniProt O75469); experiment: CYP3A4 induction through human pregnane X receptor (PXR) by small molecules, qHTS assay (AID 1346984); also: nearly all actives have a fitted effect of over 40% in size; also: potency is read from the fitted curve at half-maximal effect
How it was run: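 HepG2-derived DPX-2 line carrying PXR plus a CYP3A4-promoter luciferase reporter; cells plated 5 hr, compound-exposed 24 hr at 37C. CYP3A4 activity probed with 3uM (final) Luciferin-IPA for 3hr, then luciferase read after One-Glo.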

[20] = molecular target: Nuclear receptor subfamily 1 group I member 2 (Homo sapiens) (UniProt O75469); experiment: Human pregnane X receptor (PXR) activation by small molecules, qHTS assay (AID 1346985); also: nearly all actives have a fitted effect of over 40% in size; also: potency is read from the fitted curve at half-maximal effect
How it was run: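 DPX-2 cells (HepG2 co-transfected with a PXR response element and a CYP3A4-promoter luciferase construct) were seeded at 2,000 per well, rested 5 hr at 37C, then exposed to DMSO-dissolved compounds for 24 hr. Activation was read as luciferase luminescence.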

Measured: Potency

CN(C)CCCCCCN(C)C (tested in a mixture with another compound)
not listed: [13] | [14] | [15] | [16] | [17] | [18] | [19] | [20]
inactive: all other assays above

C=CCC1(C(C)CCC)C(=O)N=C(S)NC1=O (stereo not drawn)
not listed: [2] | [10] | [11] | [19] | [20]
inactive: all other assays above

C[C@@H](CO)NC(=O)[C@@H]1C=C2c3cccc4[nH]cc(c34)C[C@H]2N(C)C1
active: [1] 9.44 µM
not listed: [2] | [10] | [11] | [15] | [16] | [17]
inactive: all other assays above

CCN1C[C@]2(COC)[C@H](O)C[C@H](OC)[C@@]34[C@@H]5C[C@@]6(O)[C@H](OC(=O)c7ccccc7)[C@@H]5[C@@](OC(C)=O)([C@@H]([C@H](OC)[C@H]23)[C@@H]14)[C@@H](O)[C@@H]6OC
not listed: [6] | [19]
inactive: all other assays above

c1csc(C2(N3CCCCC3)CCCCC2)c1
not listed: [6] | [9] | [20]
inactive: all other assays above

Oc1cc[c]([Hg][Cl])cc1
active: [1] 11.9 µM | [7] 6.74 µM and 19 µM | [8] 750 nM and 841 nM | [14] 473 nM | [9] 11.9 µM and 13.3 µM | [10] 596 nM and 841 nM | [11] 422 nM and 531 nM | [15] 21.3 µM [inconclusive]
inactive: [2] | [3] | [4] | [5] | [12] | [19]

CCNC(C)Cc1cccc(C(F)(F)F)c1 (stereo not drawn)
not listed: [1] | [8] | [14]
inactive: all other assays above

CC(=O)OO
not listed: [6] | [7] | [9]
inactive: all other assays above

CC(C)(O)[C@@H]1[C@H]2OC(=O)[C@@H]1[C@]1(O)C[C@H]3O[C@]34C(=O)O[C@H]2[C@]14C
inactive: [2] | [4] | [5] | [6] | [7] | [8] | [14] | [10] | [19] | [20]

COc1ccc2c3c1O[C@H]1C(=O)CC[C@H]4[C@@H](C2)N(C)CC[C@]314
not listed: [1] | [6] | [10] | [11] | [12] | [13] | [14] | [17]
inactive: all other assays above

[S]=[Sb](=[S])[S][Sb](=[S])=[S]
not listed: [2] | [4] | [8] | [10] | [11] | [13]
inactive: all other assays above

C[C@@H](Cc1ccccc1)N(C)C
inactive: [1] | [2] | [3] | [4] | [5] | [8] | [9] | [11] | [18] | [19] | [20]

CCN(CC)C(=O)N[C@H]1C[C@@H]2c3cccc4[nH]cc(c34)C[C@H]2N(C)C1
inactive: [2] | [3] | [4] | [13] | [5] | [7] | [9] | [10] | [18]
active: [20] 25.1 µM

CCC1(c2ccccc2)C(=O)NC(=O)N(C(=O)c2ccccc2)C1=O (stereo not drawn)
inactive: [2] | [4] | [5] | [6] | [8] | [9] | [10] | [12] | [18]
active: [1] 23.7 µM | [19] 28.2 µM

CCON=O
not listed: [12] | [14] | [16]
inactive: all other assays above

CN[C@H]1C[C@@H](N)[C@H](O)[C@@H](O[C@@H]2O[C@H](CO)[C@H](O)[C@@H]3OC4(O[C@H]23)O[C@H](C(N)CO)[C@H](O)[C@H](O)[C@H]4O)[C@@H]1O (stereo partly drawn)
active: [11] 11.9 µM
not listed: [1] | [4] | [6] | [12] | [14] | [17]
inactive: all other assays above

C/C=C(\CC)C(=O)NC(N)=O
active: [16] 29.8 µM
not listed: [3] | [10] | [19] | [20]
inactive: all other assays above

O=c1ccc2cc(O[C@@H]3O[C@H](CO)[C@@H](O)[C@H](O)[C@H]3O)c(O)cc2o1
inactive: [1] | [7] | [8] | [14] | [16] | [17] | [12]
active: [4] 8.91 µM

CN1[C@H]2CC[C@@H]1[C@@H](C(=O)O)[C@@H](OC(=O)c1ccccc1)C2
not listed: [4] | [6] | [9] | [10] | [14]
inactive: all other assays above

O=C(OCCN1CCCCC1)C(O)(c1ccccc1)c1ccccc1
not listed: [1] | [6] | [9] | [14]
inactive: all other assays above

CC1(C)[C@H](C=C(Cl)Cl)[C@H]1C(=O)OCc1c(F)c(F)cc(F)c1F
active: [1] 22.1 µM
not listed: [3] | [4] | [8] | [10] | [11] | [13] | [14] | [18]
inactive: all other assays above

C[C@]12CC[C@H]3[C@@H](CCC4=C(Cl)C(=O)CC[C@@]43C)[C@@H]1CC[C@@H]2O
active: [8] 9.44 µM | [14] 23700 nM | [11] 13.3 µM | [15] 2.68 µM [inconclusive] | [16] 1.5 µM
not listed: [1] | [5] | [6] | [7] | [17] | [20]
inactive: all other assays above

O[C@H]1[C@H]2[C@H](O)CCCN2C[C@H]1O
not listed: [3] | [8] | [10] | [13]
inactive: all other assays above

CCCSc1cc(OC)c(CCN)cc1OC
active: [8] 0.258 µM | [14] 258 nM | [11] 32.5 µM
inactive: [2] | [13] | [5] | [6] | [7] | [15] | [17] | [18]

C[C@@H]1[C@@H]2Cc3ccc(O)cc3[C@@]1(C)CCN2CC1CC1
not listed: [15] | [16] | [17] | [19] | [20]
inactive: all other assays above

NC1=NC(=O)N2CC12 (stereo not drawn)
not listed: [4] | [6]
inactive: all other assays above

CN[C@@H](C)Cc1ccccc1
inactive: [1] | [2] | [3] | [4] | [13] | [5] | [7] | [8] | [14] | [10] | [11]

CC(=O)[C@@]1(O)CC[C@H]2[C@@H]3CCC4=CC(=O)CC[C@]4(C)C3(F)[C@@H](O)C[C@@]21C (stereo partly drawn)
active: [6] 190 nM [inconclusive]
not listed: [3] | [5] | [8] | [13] | [17] | [19] | [20]
inactive: all other assays above
